Screens as filed in PubChem.
Mot1-301 SUMO – blocks SUMOylation pathway, rescuing yeast Mot1-301 growth | growth rescue, % at 18.8 µM | S. cerevisiae Mot1-301 growth rescue, ATP luminescence, 38.5C; percent above DMSO median, 100 means doubled | actives 1% (n = 320,000);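 active = every valid replicate shows activation above 250% relative to neutral control wells; inactive = the rest, any valid replicate at or below 250%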;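 note: OY570 slx delta 5 strain wells were the positive control but not used for scaling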
ALR H2O2 inh – blocks human ALR sulfhydryl oxidase activity; P55789; purified ALR, DTT oxidation, H2O2 HRP-luminol luminescence; inhibition, % (no concentration beside the values); actives 3.8% (n = 290,000);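 active = mean replicate inhibition above about 79%, with every replicate also reaching it, limit read from the data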
AHR act – activators of human aryl hydrocarbon receptor | actives 2.5% (n = 320,000) | P35869 | AHR-responsive luciferase reporter cells, luminescence | activation, % at 5 µM | AID 2796; in the data active = activation above about 47%;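 note: 0% = vehicle wells and 100% = reference agonist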
Bfl-1 A1 inh – inhibitors of the anti-apoptotic protein A1, read as caspase activation; MEF A1-2A-BIM cells, Caspase-Glo 3/7 luminescence, 3 h; percent of clofoctol response, vehicle zero; caspase activation, % (test concentration not listed); actives 0.066% (n = 330,000); AID 2462;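 active = over half of replicate activation scores above 10%, or exactly half above 10 with the replicate mean above 10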
VLA-4 inh – inhibition in a human VLA-4 binding assay | P13612 | VLA-4 expressing cells, ligand binding flow cytometry | inhibition, % (about 7 µM as worked out from the volumes in the protocol) | actives 0.2% (n = 330,000) | AID 2557; in the data active = inhibition above about 50%
Efflux pump inh – inhibitors of Candida antifungal efflux pumps expressed in yeast | S. cerevisiae Candida pump triplex, Nile Red efflux | inhibition, % at 10 µM | actives 0.44% (n = 330,000) | AID 485275;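 active = plate passing quality check with inhibition over a set limit, or well fluorescence over plate mean plus 4 SD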;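 note: Nile Red retained in pooled yeast measured as flow cytometry median fluorescence; 0% = buffer negative control and 100% = Enniatin B positive control; higher means more Nile Red kept so more efflux inhibition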
* marks the source's active call; other numbers are inactive results; ? = inconclusive; . = not tested or not shown. Hits are enriched below; roughly 7.2% of the tested compounds scored in any of these assays.

SMILES | Mot1-301 SUMO | ALR H2O2 inh | AHR act | Bfl-1 A1 inh | VLA-4 inh | Efflux pump inh
Cc1nc2ccc(NC(=O)C3=NN(C)C(=O)CC3)cc2s1 | -9 | -2 | 4 | -6 | 7 | 0
CC/C(O)=C(/C#N)c1nnc2n1CCCCC2 | 4 | 0 | 0 | 0 | -2 | 0
O=c1c([N+](=O)[O-])c(O)c2ccccc2n1Cc1ccccc1 | 11 | 99* | 0 | ? | 3 | 0
CC(=O)OCC1(C)CN(c2ccccc2)NC1=O (stereo not given) | 70 | 99* | 3 | 0 | -10 | 0
O=C(c1cnn(C(=O)COc2ccc(Cl)cc2)c1)c1ccccc1O | 53 | 15 | 3 | 1 | 5 | 0
O=C(NCCC(=O)N1CCN(S(=O)(=O)c2ccccc2F)CC1)Nc1ccccc1 | -7 | -7 | 1 | 0 | 0 | 0
Cc1[nH]c2ccccc2c1CCCO | 3 | 99* | . | 0 | -2 | 0
Cc1cc(C)c2c(N)c(C(=O)Nc3ccccc3Br)sc2n1 | 365 | -3 | 42 | -1 | -8 | 0
COc1cccc(C2C(C(=O)c3cc4ccccc4o3)=C(O)C(=O)N2c2cc(C)on2)c1 (stereo not given) | -10 | 98* | 3 | -1 | 9 | 0
O=C(Cc1ccccc1)Nn1c(O)c(/C=C2\C=Nc3ccccc32)sc1=S | -10 | -9 | 76* | 0 | -78 | 0
Cc1c(-c2nc(-c3ccc(C(F)(F)F)cc3)no2)n(C)oc1=O | -2 | 3 | 101* | -3 | 26 | 0
O=C(O)C(Cc1c[nH]c2ccccc12)NS(=O)(=O)c1ccc(Cl)c(C(F)(F)F)c1 (stereo not given) | 1 | 62 | 13 | 0 | -14 | 0
COc1ccc(-c2oc3cccnc3c2/C=C/c2ccc(OC)c(OC)c2)cc1 | 10 | -22 | 47* | 0 | -22 | 0
O=C(c1ccco1)N1N=C(c2ccc3nccnc3c2)CC1c1ccccc1 (stereo not given) | 541* | -8 | 2 | 0 | -6 | 0
O=C(O)c1nnn(-c2cccc(C(F)(F)F)c2)c1-c1ccccc1 | 4 | -12 | 2 | 1 | -2 | 0
CCCc1c(C(=O)N2CCN(c3ccccc3OC)CC2)cnn1-c1ccccc1 | 17 | -2 | 2 | ? | -1 | 0
COc1c(Cl)cc(-c2noc(C)c2C(=O)NC(C)C)cc1Cl | 6 | 93* | -1 | 0 | -3 | 0
Cc1[nH]c2ccc(Br)cc2c(=S)c1C/C=C/Cl | 291 | -13 | 6 | 3 | -7 | 1
O=c1[nH]c(CN2CCN(c3ccccc3O)CC2)nc2ccccc12 | 78 | 32 | 8 | 0 | 5 | 0
CC(=O)c1c(C)[nH]c(C(=O)Nc2ccc3c(c2)OCCO3)c1C | 9 | . | 54* | 0 | -4 | 0
COc1ccc(-c2noc(CCC(=O)NCCc3cccc(C)c3)n2)cc1 | -9 | -1 | 8 | ? | -7 | 0
C/C(=N\Nc1nc(C(C)(C)C)cs1)c1ccccc1 | 36 | 98* | 46 | 0 | 4 | 0
COc1ccc(OCc2cc(C(=O)N3CCOCC3)no2)c(Cl)c1 | 17 | 0 | 18 | 0 | 9 | 0
COc1cccc(NC(=O)CSc2c3c(nc4ccccc24)CCCC3)c1 | 2 | 99* | 0 | 0 | 8 | 0
Cc1ccc(C(=O)c2c(NC(=O)c3cccnc3)sc3c2CCCC3)cc1 | 31 | 95* | 31 | 1 | 7 | 0
SMILES | Mot1-301 SUMO | ALR H2O2 inh | AHR act | Bfl-1 A1 inh | VLA-4 inh | Efflux pump inh
Cc1ccc(C)c(S(=O)(=O)N/N=C/c2ccc(N(C)C)cc2)c1 | 5 | 99* | 4 | 0 | -1 | 0
C=CC[N+]1(CC#CCOC(c2ccccc2)c2ccccc2)CCOCC1 | -20 | -4 | 3 | 1 | 2 | 0
COCCCN(Cc1ccco1)C(=O)CSc1nc2ncccc2[nH]1 | -7 | -2 | 3 | 0 | 0 | 0
CCN1CCN(C(=O)C(NS(=O)(=O)c2ccc3nc(C)sc3c2)C(C)C)CC1 (stereo not given) | 0 | 92* | -3 | 0 | 10 | 0
COC(=O)[C@@]1(Cc2ccc(OC)cc2)[C@H]2c3cc(C(=O)N(C)C)n(CCc4ccc(OC)c(Br)c4)c3C[C@H]2CN1C(=O)c1ccccc1 | -17 | -2 | -4 | 0 | 15 | 0
Cc1cccc(N2CCN(C(=O)Cn3sc4nc(C)cc(C)c4c3=O)CC2C)c1 (stereo not given) | 57 | 95* | 2 | 0 | 10 | 0
Cc1ccnc(Cc2ccccc2)n1 | 21 | -6 | 7 | 1 | 17 | 0
Cc1ccc(NC(=O)CSc2nnc(C3CC3)n2CC2CCCO2)cc1C (stereo not given) | 14 | . | 11 | 0 | -5 | 0
CN(C)S(=O)(=O)N1CCN(C(=O)c2cccs2)CC1 | -11 | 1 | -1 | 0 | -1 | 0
CCCCCCCn1c(C)nnc1-c1cnn(C)c1N | -7 | . | 70* | 0 | 1 | 0
Cc1cc(=O)oc2c3c4c(cc12)OCCN4CCC3 | . | 97* | 8 | 1 | -18 | 0
CCOC(=O)c1c(CN2CCN(C)CC2)n(-c2ccccc2)c2cc(Br)c(O)cc12 | 278 | 79* | 0 | 0 | 27 | 0
COc1ccccc1/C=N/NC(=O)CC(=O)NC1CCCCC1 | 8 | -11 | 10 | 0 | 5 | 0
COc1ccc(N2CCN(c3ncccn3)CC2)cc1 | -3 | 99* | -3 | -1 | 0 | 0
CC(NC(=O)c1ccccc1OC(F)F)c1ccc(-n2ccnc2)cc1 (stereo not given) | -5 | -3 | 71* | 0 | 17 | 0
O=C(Nc1nccs1)c1ccc2ccccc2c1 | 10 | 0 | 54* | -4 | 1 | 0
CCCn1cnc2c(N)c(C)c(C)cc21 | 105 | 83* | 4 | 1 | 0 | 0
O=c1/c(=C/c2ccc(O)cc2)sc2n1CCCN=2 | -16 | 98* | -8 | -8 | 6 | 0
CCOC(=O)c1cc(C#N)c(SCC(=O)OC)[nH]c1=O | 9 | 99* | 9 | 0 | -1 | 0
Cc1cc(=O)oc2cc(NC(=O)C(CCCN=C(N)N)NC(=O)OCc3ccccc3)ccc12 (stereo not given) | -8 | -6 | . | 1 | -17 | 1
O=C(c1cccs1)N(CC1CCCO1)c1nc(-c2ccccc2)cs1 (stereo not given) | 24 | -3 | 12 | 0 | 2 | 0
O=C(CC1SC(=O)N(Cc2cccc3ccccc23)C1=O)Nc1nccs1 (stereo not given) | -3 | 0 | 71* | -1 | -11 | 0
COC(=O)c1[nH]c(=O)c2ccccc2c1O | -12 | 98* | -1 | 0 | -12 | 0
CCN(CC(=O)NCc1cccs1)S(=O)(=O)c1cccc(Br)c1 | -5 | . | -1 | 0 | -2 | 0
CN(C)CCC(=O)N1c2ccccc2Sc2ccc(C(F)(F)F)cc21 | -12 | 98* | -2 | 1 | 7 | 0
O=C(Cc1cccs1)NC(Cc1c[nH]c2ccccc12)C(=O)O (stereo not given) | -24 | -6 | 11 | 0 | 4 | 0
COC(=O)c1nnn(CC(=O)Nc2cccc(Cl)c2C)c1C(=O)OC | -1 | 20 | -1 | 0 | 8 | 0
O=C(CCS(=O)(=O)c1ccccc1)NCCS(=O)(=O)c1ccccc1 | 94 | -3 | 2 | 0 | 15 | 0
